p53ts 32C kill: p53ts cell cytotoxicity, permissive temperature; hit rate 0.93% among 130,000; H1299-p53A138V at 32C, ATP luminescence viability, 24 h; Potency, µM (highest dose often 46.1 µM), for inactives: at the highest dose activity change, negative = cytotoxicity, actives largely listed as cytotoxic; AID 924;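 further: 0% = DMSO and -100% = full killing by reference compound; nearly all actives have a fitted effect of over 55% in size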
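H1299-p53 A138V cells (temperature-sensitive p53) exposed 24 h to up to 46 uM compound at 32C, where p53 is wild-type in conformation. Viability read as ATP luminescence and normalised to DMSO and 100 uM tamoxifen. AC50 fitted with the Hill equation.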
HPGD inh: blocks human HPGD enzyme activity | purified HPGD, NADH fluorescence kinetic, PGE2 substrate | AID 894 | Potency, µM, for the others: at the highest dose activity change, negative = inhibition, actives largely listed as inhibitors | hit rate 4.3% among 150,000 | P15428; active means well fitted inhibition curve with a large enough effect, not every such curve was filed as active; inconclusive means small, poorly fitted or top-dose-only effect, or another doubt; inactive means no such curve, though single readings can be large or run the other way
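20 nM HPGD preincubated 15 min at room temperature with compound in 50 mM Tris-HCl pH 8, 0.01% Tween 20. Started with 1 mM NAD+ and 30 uM prostaglandin E2; NADH fluorescence (360/450 nm) read 5 times over 30-s intervals, last minus first.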
p53ts 39C kill: p53ts cell cytotoxicity, nonpermissive temperature; H1299-p53A138V viability at 39C, ATP luminescence, 24 h; AID 902; Potency, µM (highest dose often 46.1 µM), inactives show at the highest dose activity change, negative = cell killing, actives largely listed as cytotoxic; hit rate 1.5% among 130,000; further: nearly all actives have a fitted effect of over 55% in size
ALOX12 inhib: 12-hLO (ALOX12) enzyme inhibition | AID 1452 | purified 12-hLO, xylenol orange hydroperoxide absorbance | Potency, µM (top dose mostly 57.1 µM), without a hit: at the highest dose activity change, negative = inhibition, most hits filed as inhibitors | hit rate 0.12% among 150,000; further: nearly all actives have a fitted effect of over 55% in size
Target sequence (P18054 whole entry, looked up): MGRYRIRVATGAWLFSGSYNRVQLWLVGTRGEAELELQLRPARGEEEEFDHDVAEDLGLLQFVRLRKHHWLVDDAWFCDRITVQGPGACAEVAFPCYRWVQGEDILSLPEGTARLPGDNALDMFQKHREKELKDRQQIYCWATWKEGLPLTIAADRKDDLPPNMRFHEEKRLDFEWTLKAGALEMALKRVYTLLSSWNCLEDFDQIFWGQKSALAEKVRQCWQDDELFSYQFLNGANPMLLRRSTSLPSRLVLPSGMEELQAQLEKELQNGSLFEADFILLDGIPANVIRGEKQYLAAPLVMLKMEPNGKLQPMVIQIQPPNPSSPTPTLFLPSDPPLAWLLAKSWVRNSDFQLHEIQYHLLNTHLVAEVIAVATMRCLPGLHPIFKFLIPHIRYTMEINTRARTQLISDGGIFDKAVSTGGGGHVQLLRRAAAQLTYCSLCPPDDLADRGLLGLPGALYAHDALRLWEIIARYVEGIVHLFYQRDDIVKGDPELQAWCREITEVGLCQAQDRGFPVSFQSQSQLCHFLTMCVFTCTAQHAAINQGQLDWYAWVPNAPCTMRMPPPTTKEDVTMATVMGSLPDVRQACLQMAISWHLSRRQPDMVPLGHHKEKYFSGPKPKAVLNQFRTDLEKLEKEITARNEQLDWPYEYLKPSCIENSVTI
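Lipoxygenase turnover measured by absorbance at 573 and 405 nm after Fe-XO development. Human 12hLO 150 nM, arachidonate 40 uM, pH 7.0 Hepes buffer with detergent; 15 min compound preincubation, 30 min reaction.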
* hit, by the source's call; ? = inconclusive; . = no result shown; ! = not active in a repeat; [ ] = remark or other dose. This is a sample that favours compounds with a hit; in the whole collection about 4.4% have one here. Unless noted, the call rests on the fitted dose curve; in most records, active means well fitted curve in the direction sought with a large enough effect; inconclusive means small, poorly fitted or top-dose-only effect, or another doubt; inactive means no such curve, though single readings can be large; an effect the other way counts as inactive or inconclusive. Unless noted, on the % scale 0 is the no-effect control and ±100 the full control effect; potency means the concentration at half of the fitted maximal effect.

SMILES | p53ts 32C kill | HPGD inh | p53ts 39C kill | ALOX12 inhib
CCOC(=O)CSc1nnc(CSc2nc3sc4c(c3c(=O)[nH]2)CCCC4)n1-c1ccccc1 | . | 14µM* | . | 7%
CC(C)Cc1nnc(NS(=O)(=O)Cc2ccccc2)s1 | . | 20µM* | . | 3%
Cc1cc(=O)n(CC(=O)NC(C)c2ccccc2)c2c1c(C)nn2C (stereo not drawn) | -8% | . | 2% | .
COc1ccc(/C=C/C(=O)c2ccc(C)c([N+](=O)[O-])c2)cc1O | . | 22µM* | . | -25%
Cc1nc(SCC(=O)OC(C)(C)C)c2c3c(sc2n1)CCCC3 | 8% | . | 5% | .
CNC(=O)c1ccc(CSc2nc3cccnc3n2Cc2cccc(F)c2)cc1 | -18% | . | . | .
COCC(=O)N1CCC2(CC1)CN(c1ccccc1)C2 | 12% | -9% | 6% | 3%
Cc1cccc(NC(=O)c2c(NC(=O)c3ccco3)sc3c2CCC(C)C3)c1 (stereo not drawn) | -2% | . | -14% | .
CSc1nc2ccc(NS(=O)(=O)c3ccc(Cl)s3)cc2s1 | -1% | 25µM* | 16% | -22%
C=CCn1c(SCC(=O)c2ccccc2)nnc1-c1cc2ccccc2o1 | -5% | 14µM* | 1% | -5%
Cc1ccccc1OCC(=O)Nc1ccc(-c2nc3ccccc3o2)cc1 | 6% | . | -14% | .
N#Cc1cccc(CS(=O)(=O)c2nc3ccccc3s2)c1 | . | -6% | . | .
CCOc1ccc(CNS(=O)(=O)c2ccc(-c3cc(C(F)(F)F)on3)s2)cc1 | 1% | . | -7% | .
O=C(NCC(c1ccccc1)c1ccccc1)c1nn(-c2ccccc2F)nc1CO | -5% | . | -7% | .
O=C(NCC1CCCO1)c1csc2c1CCCCC2 (stereo not drawn) | -1% | 25µM* | -12% | 4%
CCOC(=O)c1cccc(NC(=O)c2ccc3c(Cl)c4c(nc3c2)CCC4)c1 | ? | . | 0.79µM* | .
COc1ccc(-c2cc(=O)oc3c(C)c(OCc4nn[nH]n4)ccc23)cc1 | 8% | ? | 15% | -6%
O=C(NCc1ccccc1)c1cccc(COc2cc(Cl)ccc2Cl)c1 | -2% | -15% | ? | -4%
O=C(COc1ccc(Cl)cc1Cl)Nn1c(=S)[nH]c2ncccc2c1=O | 33% | 28µM* | -1% | 5%
C[C@@](O)(/C=C/[C@H]1CC=CC(=O)O1)[C@@H](C[C@@H](O)\C=C/C=C\C=C\CO)OP(=O)(O)O | . | 0% | . | -1%[0.00818 µM]
Cc1ccc(N=Cc2cccc(O)c2O)c(C)c1 | -21% | 3.2µM* | -20% | ?
COc1ccc(N(Cc2ccccc2)S(=O)(=O)c2cccc(C(=O)NC3=NCCS3)c2)cc1 | . | -8% | . | 1%
CCOc1ccccc1NC(=O)C1CCN(S(=O)(=O)c2ccc3c(c2)CCCN3C(C)=O)CC1 | -5% | . | 11% | .
CCC(CC)C1=NN2C(=N)/C(=C\c3cc(C)n(-c4cccc(C)c4)c3C)C(=O)N=C2S1 | . | -4% | . | 5%
O=C(CSc1nnc(-c2ccc(F)cc2)o1)N1CCN(C(=O)c2ccco2)CC1 | -4% | -3% | 1% | -2%
SMILES | p53ts 32C kill | HPGD inh | p53ts 39C kill | ALOX12 inhib
CNC(=S)N/N=C/c1cn(CCOc2cccc(OC)c2)c2ccccc12 | . | 16µM* | . | ?
COc1ccc(-c2nnc3ccc(SC(C(C)=O)C(C)=O)nn23)cc1OC | -6% | 14µM* | -4% | -25%
CCCCN(C)C(=O)CSc1nc2ccccc2nc1Cc1ccc(C)cc1 | 27% | . | -13% | .
COc1c(O)cc2oc3cc(O)c(CC=C(C)C)c(O)c3c(=O)c2c1CC=C(C)C | 10µM*! | 28µM*! | 32µM* | ?
Cc1cc2cc(CNC(=O)c3cc4ccccc4o3)ccc2n1C | -4% | 7.1µM* | 4% | 0%
CCN(CC)S(=O)(=O)c1ccc(C(=O)N2CC(=O)Nc3ccc(F)cc3C2c2ccccc2)cc1 (stereo not drawn) | 6% | . | 0% | .
COC(=O)c1ccc(C)c(NS(=O)(=O)c2ccc(OC)cc2)c1 | 5% | -2% | -4% | -10%
Cc1ccc(-n2nc3c(N4CCC(C(=O)NCCc5ccccc5C)CC4)nnc(C)c3c2C)cc1 | ? | . | 20µM* | .
CCOc1ccc(C2C(C#N)=C(N)SC(N)=C2C#N)cc1OC | . | 25µM* | . | -16%
CCOC(=O)c1sc(=S)n(C)c1NC(=O)c1ccccc1 | . | 8.9µM* | -3% | -2%
CC(=O)O[C@H]1C2=CO[C@H](C)[C@H]3[C@H]4C5=C([C@H](O)[C@H]6O[C@@H]6C5=O)[C@H](O[C@H]4C)[C@@]23C(=O)[C@H]2O[C@@H]21 | 3%[9.22 µM] | . | -5%[9.22 µM] | .
CCOC(=O)c1cc(S(=O)(=O)N2CCN(c3ccccc3F)CC2)[nH]n1 | 3% | . | -6% | .
CC(=O)Nc1c(C)nn(-c2ccccc2)c1N1CCC(C(=O)Nc2cccc(C(F)(F)F)c2)CC1 | -4% | . | -17% | .
N#CC1=C(N)SC(N)=C(C#N)C1c1c(Cl)cccc1Cl | 3% | ? | 3% | -27%
c1ccc(CSc2ncn(-c3ccccc3)n2)cc1 | -9% | 18µM* | -7% | 1%
COCCCNC(=O)c1ccc(N(C)S(C)(=O)=O)cc1 | 6% | -13% | -19% | 0%
O=C(O)c1ccc(COc2ccccc2C=C2C(=O)c3ccccc3C2=O)cc1 | . | 10µM* | . | 0%
COc1ccccc1OCC(=O)n1cc(C(=O)c2cc(Cl)cc(Cl)c2O)cn1 | . | 18µM* | . | 6%
CC(=O)NS(=O)(=O)c1ccc(NC(=O)COc2ccc(C(=O)c3ccccc3)cc2)cc1 | . | 25µM* | . | -2%
CC(=O)c1cccc(NC(=O)Cn2nc(C)n3cccc3c2=O)c1 | -7% | . | 8% | .
O=c1c(S(=O)(=O)c2ccc(Cl)cc2)cn(Cc2ccc(F)cc2)c2ccc(F)cc12 | 13% | . | 3% | .
O=C(CSc1nnc(-c2cccs2)o1)N1CCOCC1 | 2% | -21% | 8% | 2%
CCCCNC(=S)N(C)/N=C/c1ccc(F)cc1 | . | 28µM* | . | -1%
CCOC(=O)c1[nH]c(C)c(C(=O)NC2CCCCCC2)c1C | 21% | -2% | -12% | -1%
COC(=O)[C@H]1C[C@@H]1[C@H](NC(C)=O)c1ccccc1 | -14% | -4% | -15% | 6%

Screening data: PubChem BioAssay, National Center for Advancing Translational Sciences (NCATS)
